Results as given in PubChem BioAssay (NCI).
The panel holds about 83,000 compounds, 20% with a hit somewhere; the sample as a whole holds those more often.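 Values shown are percent growth following 48 h exposure of cells in 96-well plates to a single concentration of compound; below 10 was considered active.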 Calls of active or inactive are those of the source.

What was measured:
Assay in all cases: NCI-60 one-dose screen, 48 h (100 = growth as untreated, 0 = no growth, -100 = all killed)
Details in all cases: 10 µM unless noted
SR leukemia = test system: SR leukemia
RPMI-8226 leukemia = test system: RPMI-8226 leukemia
OVCAR-8 ovarian = test system: OVCAR-8 ovarian
OVCAR-5 ovarian = test system: OVCAR-5 ovarian
OVCAR-4 ovarian = test system: OVCAR-4 ovarian
SK-OV-3 ovarian = test system: SK-OV-3 ovarian
IGROV1 ovarian = test system: IGROV1 ovarian
OVCAR-3 ovarian = test system: OVCAR-3 ovarian
HS 578T breast = test system: HS 578T breast
NCI/ADR-RES ovarian = test system: NCI/ADR-RES ovarian
T-47D breast = test system: T-47D breast
BT-549 breast = test system: BT-549 breast
MDA-MB-435 melanoma = test system: MDA-MB-435 melanoma
SW-620 colon = test system: SW-620 colon
MCF7 breast = test system: MCF7 breast
HCT-116 colon = test system: HCT-116 colon
HCC-2998 colon = test system: HCC-2998 colon
KM12 colon = test system: KM12 colon

Measured: growth

CCC(C)(C)C(=O)O[C@H]1C[C@@H](C)C=C2C=C[C@H](C)[C@H](CC[C@@H]3CC(SCCN)CC(=O)O3)[C@H]21 (stereo partly specified)
active: RPMI-8226 leukemia 6.62%
inactive: SR leukemia 23.3% | OVCAR-8 ovarian 88.1% | OVCAR-5 ovarian 99.1% | OVCAR-4 ovarian 101% | SK-OV-3 ovarian 102% | IGROV1 ovarian 98.6% | OVCAR-3 ovarian 90.9% | HS 578T breast 98.9% | NCI/ADR-RES ovarian 96.7% | T-47D breast 89.8% | BT-549 breast 78.7% | MDA-MB-435 melanoma 93.3% | SW-620 colon 81.8% | MCF7 breast 79.9% | HCT-116 colon 37.5% | HCC-2998 colon 73.6% | KM12 colon 88.2%

CCOC(=O)c1c(NC(=O)c2ccc(Cl)cc2)sc2c(CN(C)C)c(O)ccc12
inactive: OVCAR-8 ovarian 47.7% | OVCAR-5 ovarian 95.2% | OVCAR-4 ovarian 73.5% | SK-OV-3 ovarian 81.6% | IGROV1 ovarian 66.1% | OVCAR-3 ovarian 105% | HS 578T breast 79.2% | NCI/ADR-RES ovarian 73.3% | T-47D breast 71.4% | BT-549 breast 100% | MDA-MB-435 melanoma 76.7% | SW-620 colon 28.1% | MCF7 breast 66.6% | HCT-116 colon 70.7% | KM12 colon 87.9%
active: SR leukemia -8.09% | RPMI-8226 leukemia -13% | HCC-2998 colon -71.7%

Cc1cc(C(=O)O)c(C)n1-c1cccc(C(=O)O)c1
inactive: SR leukemia 62.6% | RPMI-8226 leukemia 107% | OVCAR-8 ovarian 73.4% | OVCAR-5 ovarian 66.4% | OVCAR-4 ovarian 91.4% | SK-OV-3 ovarian 105% | IGROV1 ovarian 56.9% | OVCAR-3 ovarian 121% | HS 578T breast 92.5% | NCI/ADR-RES ovarian 72.1% | T-47D breast 84.1% | BT-549 breast 83.3% | MDA-MB-435 melanoma 100% | SW-620 colon 44.6% | MCF7 breast 61.2% | HCT-116 colon 35.3% | HCC-2998 colon 101% | KM12 colon 97.8%

CN(C)c1ccc(C(=O)OCCCCCCl)cc1
inactive: SR leukemia 89.4% | RPMI-8226 leukemia 106% | OVCAR-8 ovarian 106% | OVCAR-5 ovarian 75.6% | OVCAR-4 ovarian 95.4% | SK-OV-3 ovarian 102% | IGROV1 ovarian 101% | OVCAR-3 ovarian 95.4% | HS 578T breast 103% | NCI/ADR-RES ovarian 97.6% | T-47D breast 82% | BT-549 breast 94.1% | MDA-MB-435 melanoma 96.6% | SW-620 colon 99.9% | MCF7 breast 95.1% | HCT-116 colon 96.7% | HCC-2998 colon 98.4% | KM12 colon 97%

O=C(c1ccccc1)c1ccc(C2CCCCC2)cc1
inactive: SR leukemia 107% | RPMI-8226 leukemia 95.6% | OVCAR-8 ovarian 97.8% | OVCAR-5 ovarian 95.4% | OVCAR-4 ovarian 95.2% | SK-OV-3 ovarian 91.6% | IGROV1 ovarian 100% | OVCAR-3 ovarian 98.7% | HS 578T breast 103% | NCI/ADR-RES ovarian 99.7% | T-47D breast 85.7% | BT-549 breast 115% | MDA-MB-435 melanoma 99.8% | SW-620 colon 93.4% | MCF7 breast 95.7% | HCT-116 colon 83.8% | HCC-2998 colon 107% | KM12 colon 103%

CCCn1cc2c(=O)nc3sc(Cc4ccccc4)c(C)n3c2n1
inactive: SR leukemia 73.8% | RPMI-8226 leukemia 99.5% | OVCAR-8 ovarian 91.8% | OVCAR-5 ovarian 111% | OVCAR-4 ovarian 99% | SK-OV-3 ovarian 104% | IGROV1 ovarian 105% | OVCAR-3 ovarian 99.3% | HS 578T breast 99.5% | NCI/ADR-RES ovarian 96.7% | T-47D breast 84.8% | BT-549 breast 106% | MDA-MB-435 melanoma 106% | SW-620 colon 101% | MCF7 breast 91.6% | HCT-116 colon 102% | HCC-2998 colon 104% | KM12 colon 94.4%

COC(=O)c1nc(-c2ccc(C)cc2)oc1S(=O)(=O)c1cccc(OC)c1
inactive: RPMI-8226 leukemia 94.2% | OVCAR-8 ovarian 93% | OVCAR-5 ovarian 92.1% | OVCAR-4 ovarian 107% | SK-OV-3 ovarian 105% | IGROV1 ovarian 81.5% | OVCAR-3 ovarian 77.8% | HS 578T breast 110% | NCI/ADR-RES ovarian 103% | T-47D breast 90% | BT-549 breast 70.6% | MDA-MB-435 melanoma 100% | SW-620 colon 65.5% | MCF7 breast 95.6% | HCT-116 colon 61.6% | HCC-2998 colon 103% | KM12 colon 93.5%
active: SR leukemia 0.69%

C[PH+](c1nc2ccccc2nc1[PH+](C)C(C)(C)C)C(C)(C)C.C[PH+](c1nc2ccccc2nc1[PH+](C)C(C)(C)C)C(C)(C)C.[Au+].[Cl-] (stereo unspecified)
active: SR leukemia 6.59% | RPMI-8226 leukemia -18.1% | OVCAR-8 ovarian -54.3% | OVCAR-5 ovarian -100% | OVCAR-4 ovarian -100% | SK-OV-3 ovarian -100% | IGROV1 ovarian -87.9% | OVCAR-3 ovarian -100% | HS 578T breast -38.6% | NCI/ADR-RES ovarian -79.5% | T-47D breast -79.9% | BT-549 breast -74.4% | MDA-MB-435 melanoma -79.3% | SW-620 colon -100% | MCF7 breast -84.3% | HCT-116 colon -100% | HCC-2998 colon -100% | KM12 colon -99.3%

CNC(=O)c1[nH]cc(-c2ccc(OC)cc2)c1-c1cc(OC)c2c(c1OC)OCO2
inactive: SR leukemia 102% | RPMI-8226 leukemia 108% | OVCAR-8 ovarian 98.7% | OVCAR-5 ovarian 95.8% | OVCAR-4 ovarian 96.4% | SK-OV-3 ovarian 99.9% | IGROV1 ovarian 87.4% | OVCAR-3 ovarian 100% | HS 578T breast 115% | NCI/ADR-RES ovarian 95.8% | T-47D breast 92.3% | BT-549 breast 97.4% | MDA-MB-435 melanoma 99.6% | SW-620 colon 103% | MCF7 breast 97.5% | HCT-116 colon 95.6% | HCC-2998 colon 101% | KM12 colon 104%

COc1ccc(F)cc1/C=C/C(=O)/C=C(/C=C/c1cc(F)ccc1OC)OB(F)F
active: SR leukemia -0.793% | RPMI-8226 leukemia -13.5% | OVCAR-8 ovarian 7.46% | OVCAR-3 ovarian 1.71% | MDA-MB-435 melanoma 2.57% | HCT-116 colon 0.9%
inactive: OVCAR-5 ovarian 48.9% | OVCAR-4 ovarian 28.8% | SK-OV-3 ovarian 97% | IGROV1 ovarian 25% | HS 578T breast 19.9% | NCI/ADR-RES ovarian 19.8% | T-47D breast 36.4% | BT-549 breast 33.7% | SW-620 colon 14.1% | MCF7 breast 29.2% | HCC-2998 colon 104% | KM12 colon 73.6%

CCN(C)S(=O)(=O)Nc1cccc(Nc2ncnc3cc(NC(=O)CCl)ccc23)c1Cl
inactive: OVCAR-4 ovarian 14.9% | SK-OV-3 ovarian 23.4% | HS 578T breast 13.4% | NCI/ADR-RES ovarian 59.3% | T-47D breast 16% | HCC-2998 colon 39.1%
active: SR leukemia 6.73% | RPMI-8226 leukemia -6.79% | OVCAR-8 ovarian 2.03% | OVCAR-5 ovarian -17.5% | IGROV1 ovarian -7.09% | OVCAR-3 ovarian -65.1% | BT-549 breast -4.04% | MDA-MB-435 melanoma -5.32% | SW-620 colon -53.5% | MCF7 breast -5.68% | HCT-116 colon 0.862% | KM12 colon 1.71%

Cc1[nH]c(=O)[nH]c(=O)c1Br
inactive: SR leukemia 77.6% | RPMI-8226 leukemia 111% | OVCAR-8 ovarian 95.2% | OVCAR-5 ovarian 114% | OVCAR-4 ovarian 117% | SK-OV-3 ovarian 115% | IGROV1 ovarian 147% | OVCAR-3 ovarian 124% | HS 578T breast 104% | NCI/ADR-RES ovarian 97.8% | T-47D breast 108% | BT-549 breast 108% | MDA-MB-435 melanoma 102% | SW-620 colon 102% | MCF7 breast 95.6% | HCT-116 colon 106% | HCC-2998 colon 87.8% | KM12 colon 108%

CCCCNC(=O)Oc1ccc(/C(=C(/C)Cc2ccc(OC)cc2)c2ccc(OCCN3CCCC3)cc2)cc1
active: SR leukemia -54.1% | RPMI-8226 leukemia 1.62%
inactive: OVCAR-8 ovarian 69.6% | OVCAR-5 ovarian 86% | OVCAR-4 ovarian 68.9% | SK-OV-3 ovarian 89.1% | IGROV1 ovarian 85.5% | OVCAR-3 ovarian 56.1% | HS 578T breast 50.4% | NCI/ADR-RES ovarian 81.5% | T-47D breast 32.4% | BT-549 breast 73.8% | MDA-MB-435 melanoma 55.8% | SW-620 colon 72.7% | MCF7 breast 17.7% | HCT-116 colon 39.3% | HCC-2998 colon 64.7% | KM12 colon 55.3%

COc1ccccc1CNc1c2ccccc2nc2ccccc12
active: SR leukemia 9.9% | RPMI-8226 leukemia 8.12%
inactive: OVCAR-8 ovarian 31.9% | OVCAR-5 ovarian 49.8% | OVCAR-4 ovarian 42.2% | SK-OV-3 ovarian 61.4% | IGROV1 ovarian 26.3% | OVCAR-3 ovarian 54.3% | HS 578T breast 62% | NCI/ADR-RES ovarian 34.8% | T-47D breast 46.2% | BT-549 breast 77% | MDA-MB-435 melanoma 42.6% | SW-620 colon 22.1% | MCF7 breast 16.8% | HCT-116 colon 12.7% | HCC-2998 colon 38.8% | KM12 colon 32.9%

[O-]/[N+](=C\c1ccc(-n2cc(Cc3ccccc3Cc3cn(-c4ccc(/C=[N+](/[O-])c5ccccc5)cc4)nn3)nn2)cc1)c1ccccc1
inactive: SR leukemia 95% | RPMI-8226 leukemia 103% | OVCAR-8 ovarian 103% | OVCAR-5 ovarian 112% | OVCAR-4 ovarian 99.3% | SK-OV-3 ovarian 106% | IGROV1 ovarian 95.4% | OVCAR-3 ovarian 102% | HS 578T breast 110% | NCI/ADR-RES ovarian 97.6% | T-47D breast 93.8% | BT-549 breast 83.3% | MDA-MB-435 melanoma 109% | SW-620 colon 102% | MCF7 breast 90.6% | HCT-116 colon 91.2% | HCC-2998 colon 104% | KM12 colon 98.8%

O=C(CSc1nnc(-c2cnccn2)n1-c1ccccc1)c1ccc(Cl)cc1
inactive: SR leukemia 90.8% | RPMI-8226 leukemia 92% | OVCAR-8 ovarian 100% | OVCAR-5 ovarian 96.9% | OVCAR-4 ovarian 105% | SK-OV-3 ovarian 108% | IGROV1 ovarian 106% | OVCAR-3 ovarian 98.3% | HS 578T breast 104% | NCI/ADR-RES ovarian 104% | T-47D breast 85.9% | BT-549 breast 91.6% | MDA-MB-435 melanoma 106% | SW-620 colon 106% | MCF7 breast 94.1% | HCT-116 colon 95.4% | HCC-2998 colon 108% | KM12 colon 94.8%

O=C1c2c(c3c4ccccc4[nH]c3c3ccc4ccccc4c23)C(=O)N1CCN1CCOCC1
active: RPMI-8226 leukemia 7.91%
inactive: SR leukemia 13.1% | OVCAR-8 ovarian 31.5% | OVCAR-5 ovarian 71.7% | OVCAR-4 ovarian 57.7% | SK-OV-3 ovarian 81.2% | IGROV1 ovarian 30% | OVCAR-3 ovarian 44.1% | HS 578T breast 62.5% | NCI/ADR-RES ovarian 21.1% | T-47D breast 18.6% | BT-549 breast 69.8% | MDA-MB-435 melanoma 58.6% | SW-620 colon 36.1% | MCF7 breast 16.4% | HCT-116 colon 23.4% | HCC-2998 colon 80% | KM12 colon 36.4%
